ELG1 DNA repair – blocks ELG1-dependent DNA repair in HEK293T cells; AID 504467; Potency, µM (highest dose often 46.1 µM), for the others: at the top dose activity change, negative = inhibition, hits mostly inhibitors; HEK293T ELG1-luciferase reporter, luminescence, 16 h; DNA damage induced by 5-fluorouridine; hit rate 2.3% among 330,000; further: potency means the concentration at half of the fitted maximal effect; nearly all actives have a fitted effect of over 55% in size
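Quantitative HTS, concentration-response format. 2,000 cells/well co-treated with 5-fluorouridine and compound, 16 hr in 5% CO2 at 37 °C; ONE-Glo luminescence read after 30 min.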
HT1080NT lethal – kills 2HG-producing HT-1080-NT fibrosarcoma cells; HT-1080-NT fibrosarcoma viability, CellTiter-Glo ATP luminescence, 48 h; Potency, µM (top dose mostly 46.1 µM), for the others: at the top dose activity, negative = less viability, most hits filed as cytotoxic; hit rate 1.6% among 360,000; AID 686970;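 further: NT is the 2HG producing partner of a matched IDH1 knockdown line; potency means the concentration at half of the fitted maximal effect; 0% = DMSO-treated cells and -100% = media-only wells without cells; nearly all actives have a fitted effect of over 55% in size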
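Compounds were tested in concentration-response format on HT-1080-NT cells for 48 hours at 37 degrees C. Cell viability came from CellTiter-Glo luminescence; curves were classified by r2, response magnitude and activity.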
IL-1B inflam inh – inflammasome signaling inhibition, IL-1 beta readout; THP-1 LPS/ATP IL-1B secretion, AlphaLISA, 16 h; hits give low values; activity change, % at 57.5 µM; hit rate 4.7% among 360,000; AID 743279; in the data active means activity change below about -50%; inconclusive means mostly about -30% to -49%
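THP-1 cells pretreated 1 hr with compounds (up to 57.5 uM final), then stimulated with LPS (250 ng/mL final) plus ATP (1.25 mM final); secreted IL-1B measured by AlphaLISA after 16 hr, decreased signal indicating inhibition.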
DT40 TDP1 no CPT – qHTS for Inhibitors of human tyrosyl-DNA phosphodiesterase 1 (TDP1): qHTS in cells in absence of CPT. DT40 Tdp1-/- hTDP1 cells, no CPT, ATP luminescence, 48 h. Potency, µM (highest dose often 46.2 µM), for inactives: top-dose activity change, negative = growth inhibition, hits mostly inhibitors. hit rate 15% among 420,000. AID 686978, 2013; further: potency means the concentration at half of the fitted maximal effect; nearly all actives have a fitted effect of over 55% in size
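A cellular qHTS used chicken DT40 cells lacking endogenous Tdp1 but carrying stably transfected human TDP1. Compounds were applied without camptothecin, and cell growth kinetics were judged by ATP-dependent luminescence after ≥48 hr.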
HT1080 IDH1KD tx – kills HT-1080 cells with IDH1 knockdown. Potency, µM (series often up to 46.1 µM), without a hit: at the highest dose activity, negative = toxicity, usual class: cytotoxic. hit rate 2% among 360,000. AID 686971. HT-1080 IDH1 knockdown viability, ATP luminescence, 48 h;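 further: potency means the concentration at half of the fitted maximal effect; 0% = DMSO wells and -100% = cell-free medium wells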
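CellTiter-Glo luminescence after 48 h compound exposure at 37 degrees C of IDH1-knockdown HT-1080 cells in 5% FBS RPMI. %Activity scaled between DMSO wells and cell-free media wells, with curves fitted and assigned curve classes.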
DT40 TDP1 CPT – growth inhibition of DT40 Tdp1-/-;hTDP1 cells with camptothecin (screen for TDP1 inhibitors) | chicken DT40 Tdp1-/-;hTDP1 cells + 20 nM CPT, ATP luminescence, 48 h | Potency, µM (titrated, usually from 46.2 µM), inactives show top-dose activity change, negative = growth inhibition, actives largely listed as inhibitors | hit rate 12% among 420,000 | AID 686979; further: potency means the concentration at half of the fitted maximal effect; nearly all actives have a fitted effect of over 55% in size
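Cell growth measured by CellTiter-Glo luminescence after a minimum 48 h, 37 C compound exposure with 20 nM CPT in Tdp1-knockout DT40 cells stably expressing hTDP1, seeded 400/well; qHTS titration format.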
The depositor's hits bear a star; [ ] = remark or other dose. The list is not random: actives were taken first. Their share in the collection is about 19%. Unless noted, the call rests on the fitted dose curve; in most records, active means well fitted curve in the direction sought with a large enough effect; inconclusive means small, poorly fitted or top-dose-only effect, or another doubt; inactive means no such curve, though single readings can be large; an effect the other way counts as inactive or inconclusive. Unless noted, on the % scale 0 is the no-effect control and ±100 the full control effect.

`COc1ccc(CNC(=O)c2cc3cccc4c3n2CC(C)S4)c(OC)c1` (stereo unspecified) gave DT40 TDP1 no CPT 5.17µM* and DT40 TDP1 CPT 9.2µM*.
For CC(=O)c1nn(-c2ccc(Br)cc2)cc1C(=O)c1ccccc1 the results were ELG1 DNA repair -14.9%, HT1080NT lethal -8.2%, IL-1B inflam inh 0.0, DT40 TDP1 no CPT -25.9%, HT1080 IDH1KD tx -14.5% and DT40 TDP1 CPT 4.6%.
O=C(Nc1ccn(-c2ccccc2)n1)c1ccc(S(=O)(=O)N2CCCCCC2)cc1 was read as ELG1 DNA repair 5.17µM*, HT1080NT lethal inconclusive, IL-1B inflam inh -28.6, DT40 TDP1 no CPT inconclusive, HT1080 IDH1KD tx 10.0%[9.24 µM] and DT40 TDP1 CPT inconclusive.
Screening C=CCN(CC=C)C(=S)NC(=O)c1ccc(-c2ccccc2)cc1 returned ELG1 DNA repair -1.0%, HT1080NT lethal 1.8%, IL-1B inflam inh 22.3, DT40 TDP1 no CPT 6.51µM*, HT1080 IDH1KD tx -21.6% and DT40 TDP1 CPT 5.8µM*.
For CCOC(=O)C1=CC[C@@H](c2ccccc2)N(S(=O)(=O)c2ccc(C)cc2)[C@H]1C the results were HT1080NT lethal -9.9%, IL-1B inflam inh 53.1, DT40 TDP1 no CPT 23.1µM*, HT1080 IDH1KD tx inconclusive and DT40 TDP1 CPT inconclusive.
Screening COc1cc(OC)c(OC)cc1CN1CCc2ccccc2C1 returned ELG1 DNA repair 2.7%, HT1080NT lethal 3.6%, IL-1B inflam inh 2.7, DT40 TDP1 no CPT -9.4%, HT1080 IDH1KD tx 0.0% and DT40 TDP1 CPT -16.4%.
O=C(CCc1ccc(Oc2cc([N+](=O)[O-])cc([N+](=O)[O-])c2)cc1)Nc1cccc(Cl)c1 was read as ELG1 DNA repair -19.5%, HT1080NT lethal -23.5%, IL-1B inflam inh inconclusive, DT40 TDP1 no CPT inconclusive, HT1080 IDH1KD tx -21.6% and DT40 TDP1 CPT inconclusive.
For COc1ccc(-n2c(=S)[nH]c3cc(C(=O)NCc4cccnc4)ccc3c2=O)cc1 the results were ELG1 DNA repair -11.7%, HT1080NT lethal -7.6%, IL-1B inflam inh 26.5, DT40 TDP1 no CPT -30.4%, HT1080 IDH1KD tx -0.6% and DT40 TDP1 CPT 7.4%.
C=CCc1cc(Cl)ccc1OCCN1CC(C)OC(C)C1 (stereo unspecified) was read as ELG1 DNA repair -9.3%, HT1080NT lethal -3.8%, IL-1B inflam inh 1.1, DT40 TDP1 no CPT 20.6µM*, HT1080 IDH1KD tx -3.4% and DT40 TDP1 CPT inconclusive.
For Cc1c(C=O)c2ccccc2n1CCOc1ccccc1F the results were ELG1 DNA repair -1.4%, HT1080NT lethal -8.4%, IL-1B inflam inh 13.3, DT40 TDP1 no CPT 10.3µM*, HT1080 IDH1KD tx -29.0% and DT40 TDP1 CPT 23.1µM*.
O=C(Nc1ccc(OCC(F)(F)C(F)F)cc1)c1ccncc1 was read as ELG1 DNA repair inconclusive, HT1080NT lethal -3.3%, IL-1B inflam inh 1.8, DT40 TDP1 no CPT inconclusive, HT1080 IDH1KD tx -26.9% and DT40 TDP1 CPT inconclusive.
`CCOc1ccc(N2CC(C(=O)Nc3ccccc3C(=O)NC3CC3)CC2=O)cc1` (stereo unspecified) gave ELG1 DNA repair 3.3%, HT1080NT lethal 2.8%, IL-1B inflam inh 3.0, DT40 TDP1 no CPT 0.8%, HT1080 IDH1KD tx 7.9% and DT40 TDP1 CPT 6.2%.
Screening Clc1ccc(CN2C3=NCCCN3c3ccccc32)cc1Cl returned ELG1 DNA repair -9.4%, HT1080NT lethal inconclusive, DT40 TDP1 no CPT 14.6µM*, HT1080 IDH1KD tx inconclusive and DT40 TDP1 CPT -119.5%.
For O=S1(=O)N[C@H](c2ccccc2)C[C@H](c2ccc(C(F)(F)F)cc2)O1 the results were ELG1 DNA repair 1.0%, HT1080NT lethal -1.5%, IL-1B inflam inh -7.4, DT40 TDP1 no CPT inconclusive, HT1080 IDH1KD tx -0.4% and DT40 TDP1 CPT 14.6µM*.
CCOC(=O)c1ccc(NC2=CC(=O)CC(c3ccco3)C2)cc1 (stereo unspecified) was read as ELG1 DNA repair 0.8%, HT1080NT lethal -6.2%, IL-1B inflam inh 0.5, DT40 TDP1 no CPT inconclusive, HT1080 IDH1KD tx -2.4% and DT40 TDP1 CPT -12.6%.
Screening CCC(C(=O)NCc1cccc(Br)c1)n1nc(C)c2c(C)n(-c3ccccc3)nc2c1=O (stereo unspecified) returned DT40 TDP1 no CPT inconclusive and DT40 TDP1 CPT 23.1µM*.
Screening COc1ccc(N(C)S(=O)(=O)c2cccc(C(=O)OCC(=O)N(C)c3ccccc3)c2)cc1 returned ELG1 DNA repair 16.4µM*, HT1080NT lethal 1.2%, IL-1B inflam inh -8.1, DT40 TDP1 no CPT 20.6µM*, HT1080 IDH1KD tx -25.5% and DT40 TDP1 CPT inconclusive.
`COc1ccc(C2CC(c3cccs3)=NN2C(=O)COC(=O)c2cncc(Br)c2)cc1OC` (stereo unspecified) gave ELG1 DNA repair -22.7%, HT1080NT lethal -8.8%, IL-1B inflam inh 11.4, DT40 TDP1 no CPT inconclusive, HT1080 IDH1KD tx -5.2% and DT40 TDP1 CPT 5.8%.
For COc1ccccc1-c1cccc(-c2nc(C(=O)N3CCCCC3)cc3c2[C@@H](CCO)N(S(=O)C(C)(C)C)C3)c1 (stereo partly specified) the results were HT1080NT lethal -5.1%, IL-1B inflam inh -10.5, DT40 TDP1 no CPT inconclusive, HT1080 IDH1KD tx 1.6% and DT40 TDP1 CPT -0.3%.
`Cc1ccc(NC(=O)Cn2ccc([N+](=O)[O-])n2)cc1C` gave ELG1 DNA repair -2.8%, HT1080NT lethal 15.1%, IL-1B inflam inh -7.4, DT40 TDP1 no CPT 5.2%, HT1080 IDH1KD tx -5.0% and DT40 TDP1 CPT 5.8%.
O=C(c1ccc(S(=O)(=O)Cc2ccccc2Cl)c([N+](=O)[O-])c1)N1CCOCC1 was read as ELG1 DNA repair -3.1%, HT1080NT lethal inconclusive, IL-1B inflam inh -99.8*, DT40 TDP1 no CPT 20.6µM*, HT1080 IDH1KD tx -23.4% and DT40 TDP1 CPT 20.6µM*.
`COc1ccc(-c2nnc3n(CCc4ccccc4)c(=O)c4ccccc4n23)cc1OC` gave ELG1 DNA repair 6.51µM*, HT1080NT lethal 3.6%, IL-1B inflam inh inconclusive, DT40 TDP1 no CPT 23.1µM*, HT1080 IDH1KD tx 2.0% and DT40 TDP1 CPT inconclusive.
`O=C(Nc1cccnc1)C1Cc2c(-c3ccco3)ccnc2O1` (stereo unspecified) gave HT1080NT lethal 3.6%, IL-1B inflam inh -19.2, DT40 TDP1 no CPT inconclusive, HT1080 IDH1KD tx -0.7% and DT40 TDP1 CPT -29.4%.
For COc1ccc(N=C2O/C(=C/c3sc(=S)n(CC4CCCO4)c3O)N=C2C#N)cc1 (stereo unspecified) the results were ELG1 DNA repair -4.9%, HT1080NT lethal 0.0%, IL-1B inflam inh -12.2, DT40 TDP1 no CPT 29.1µM*, HT1080 IDH1KD tx -19.5% and DT40 TDP1 CPT inconclusive.
CNC(=O)[C@H]1O[C@H](n2cnc3c(NCc4cccc(I)c4)ncnc32)[C@@H](O)[C@@H]1O was read as DT40 TDP1 no CPT inconclusive and DT40 TDP1 CPT 12.2%.
COc1ccc(CNc2nc(SCc3cc(=O)n4cc(Cl)ccc4n3)nc3ccccc23)cc1 was read as ELG1 DNA repair inconclusive, HT1080NT lethal -0.7%, IL-1B inflam inh 18.6, DT40 TDP1 no CPT 20.6µM*, HT1080 IDH1KD tx -4.4% and DT40 TDP1 CPT 13µM*.

Assay outcomes (PubChem BioAssay)
